{
  "source": "ChEMBL document CHEMBL4808148",
  "about": "“HDAC6 screening dataset using tau-based substrate in an enzymatic assay yields selective inhibitors and activators” (2021)",
  "note": "The whole screen tested about 5,600 compounds, of which about 390 (7%) showed an effect of 50% or more. The sample as a whole holds a higher share of strong results than the screen did.",
  "data": [
    {"target": "T1, Protein deacetylase HDAC6 (Homo sapiens) (UniProt Q9UBN7)", "T1 sequence (whole entry)": "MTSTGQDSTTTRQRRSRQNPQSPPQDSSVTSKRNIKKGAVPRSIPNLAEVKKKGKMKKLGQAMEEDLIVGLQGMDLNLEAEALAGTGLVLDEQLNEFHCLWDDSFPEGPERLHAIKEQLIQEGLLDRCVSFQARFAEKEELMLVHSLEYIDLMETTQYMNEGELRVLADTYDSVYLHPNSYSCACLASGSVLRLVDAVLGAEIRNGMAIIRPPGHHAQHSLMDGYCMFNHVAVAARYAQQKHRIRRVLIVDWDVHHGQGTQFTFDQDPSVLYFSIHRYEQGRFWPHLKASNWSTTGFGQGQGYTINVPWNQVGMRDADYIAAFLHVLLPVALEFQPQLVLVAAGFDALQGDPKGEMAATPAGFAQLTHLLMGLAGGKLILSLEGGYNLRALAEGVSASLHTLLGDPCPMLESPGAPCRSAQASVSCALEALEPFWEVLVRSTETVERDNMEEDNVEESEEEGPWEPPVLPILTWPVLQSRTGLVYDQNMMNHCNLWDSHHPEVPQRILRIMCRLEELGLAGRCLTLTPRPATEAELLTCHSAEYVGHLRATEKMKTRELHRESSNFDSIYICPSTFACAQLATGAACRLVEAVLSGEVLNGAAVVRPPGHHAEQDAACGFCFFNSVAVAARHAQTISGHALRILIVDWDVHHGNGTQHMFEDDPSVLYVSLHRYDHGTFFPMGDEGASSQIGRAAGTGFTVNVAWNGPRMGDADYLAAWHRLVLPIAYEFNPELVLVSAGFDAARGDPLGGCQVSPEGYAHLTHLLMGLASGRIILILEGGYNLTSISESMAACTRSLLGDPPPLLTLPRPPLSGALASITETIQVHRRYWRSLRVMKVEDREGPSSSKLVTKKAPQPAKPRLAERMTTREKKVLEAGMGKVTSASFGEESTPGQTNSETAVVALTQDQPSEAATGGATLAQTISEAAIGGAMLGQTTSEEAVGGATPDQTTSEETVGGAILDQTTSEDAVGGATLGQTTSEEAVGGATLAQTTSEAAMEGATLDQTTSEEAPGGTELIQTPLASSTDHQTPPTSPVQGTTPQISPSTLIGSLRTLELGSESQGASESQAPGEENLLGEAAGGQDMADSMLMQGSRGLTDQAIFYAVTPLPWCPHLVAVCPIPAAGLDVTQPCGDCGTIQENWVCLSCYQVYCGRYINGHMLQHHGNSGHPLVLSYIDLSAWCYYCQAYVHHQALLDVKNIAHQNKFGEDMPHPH", "settings": "at 10 µM", "units": {"inhibition": "%"}, "values": [
      {"molecule": "Cn1cc(C2=C(c3cn(CCCSC(=N)N)c4ccccc34)C(=O)NC2=O)c2ccccc21", "inhibition": -2.47},
      {"molecule": "O=C(O)COc1cccc(-c2ocnc2-c2nc(-c3ccccc3)c(-c3ccccc3)o2)c1", "inhibition": -1.23},
      {"molecule": "COc1c2occc2c(OC)c2c(=O)cc(C)oc12", "inhibition": -5.99},
      {"molecule": "C[C@H]1CC[C@@]2(OC1)O[C@H]1C[C@H]3[C@@H]4CC[C@@H]5C[C@@H](O)CC[C@]5(C)[C@H]4CC[C@]3(C)[C@H]1[C@@H]2C", "inhibition": 5.04},
      {"molecule": "CC(C)C(=O)c1ccc(O)c(O)c1", "inhibition": -4.84},
      {"molecule": "Cc1cccc(CCN2CCC(C(=O)c3ccc(NS(C)(=O)=O)cc3)CC2)n1", "inhibition": 25.6},
      {"molecule": "CC(C)=CCC[C@](C)(O)[C@@H]1CC=C(C)CC1", "inhibition": 18.6},
      {"molecule": "CCCCOc1ccc(CC(=O)NO)cc1", "inhibition": 73},
      {"molecule": "O=c1[nH]c2ccccc2n1C1CCN(CCOc2ccccc2)CC1", "inhibition": 20.9},
      {"molecule": "COc1ccc([C@@H]2CC(=O)c3c(O)cc(O)cc3O2)cc1O", "inhibition": 94.9},
      {"molecule": "COCC(O)Cn1ccnc1[N+](=O)[O-]", "note": "(stereo not drawn)", "inhibition": 2.38},
      {"molecule": "Nc1ccc(C(=O)Oc2ccccc2)c(O)c1", "inhibition": 108},
      {"molecule": "Cc1cccc(C)c1NC(=O)CC12CCCN1CCC2", "inhibition": -8.45},
      {"molecule": "CC(C)COc1ccc(CNC(=O)N(Cc2ccc(F)cc2)C2CCN(C)CC2)cc1", "inhibition": -8.99},
      {"molecule": "Nc1ncnc2[nH]nc(Nc3ccc(F)cc3)c12", "inhibition": 17.6},
      {"molecule": "C=CCN(C)CCCCCCOc1ccc(C(=O)c2ccc(Br)cc2)c(F)c1", "inhibition": 8.93},
      {"molecule": "COc1ccc2cc3[n+](cc2c1OC)CCc1cc2c(cc1-3)OCO2", "inhibition": -6.81},
      {"molecule": "O=S(=O)(Cc1ccccc1)Nc1ccc(-c2ccc3c(cnn3-c3ccc(F)cc3)c2)c(C(F)(F)F)c1", "inhibition": -8.14},
      {"molecule": "CC(C)=CCOc1ccc(/C=C/C(=O)c2ccc(OCC=C(C)C)cc2OCC(=O)O)cc1", "inhibition": -0.94},
      {"molecule": "Cc1cc([C@@H](C)Nc2ccccc2C(=O)O)c2nc(N3CCOCC3)cc(=O)n2c1", "inhibition": 92.5},
      {"molecule": "COc1cc2nc(C3CC3)nc(N3CCN(c4ccccc4OC)CC3)c2cc1OC", "inhibition": 89.3},
      {"molecule": "CC(C)NC(=O)c1ccc(C#Cc2ccncc2)cn1", "inhibition": -5.33},
      {"molecule": "CC1=NN(c2ccc(C(=O)O)cc2)C(=O)/C1=C\\c1ccc(-c2cc(C)c(C)cc2[N+](=O)[O-])o1", "inhibition": -7.66},
      {"molecule": "O=C1c2ccccc2-n2c1nc1ccccc1c2=O", "inhibition": 104},
      {"molecule": "COc1ccc2nc3[nH]nc(C)c3c(NCCOCCO)c2c1", "inhibition": 0.89},
      {"molecule": "Cn1cnc(-c2cc3nccc(Oc4ccc(NC(=S)NC(=O)Cc5ccccc5)cc4F)c3s2)c1", "inhibition": 28},
      {"molecule": "C#Cc1cnc2nc(O)n(C(CC)CC)c2n1", "inhibition": -6.31},
      {"molecule": "CN1C(CSCC(F)(F)F)Nc2cc(Cl)c(S(N)(=O)=O)cc2S1(=O)=O", "note": "(stereo not drawn)", "inhibition": 11.5},
      {"molecule": "Clc1ccc2c(c1)N=C(N1CCNCC1)c1ccccc1N2", "inhibition": 0.45},
      {"molecule": "c1ccc(NCc2ccc(CNc3ccccn3)cc2)nc1", "inhibition": -9.35},
      {"molecule": "CCCC1C(=O)N2C(N(C)C)=Nc3ccc(C)cc3N2C1=O", "note": "(stereo not drawn)", "inhibition": 67.9},
      {"molecule": "CN1CCCC(CN2c3ccccc3Sc3ccccc32)C1", "note": "(stereo not drawn)", "inhibition": 48.4},
      {"molecule": "COC(c1ccccc1)(c1ccccc1)[C@H](Oc1nc(C)cc(C)n1)C(=O)O", "inhibition": -8.71},
      {"molecule": "O=C(c1cccc(Br)c1)N1CCC(N2CCCC2)CC1", "inhibition": 1.11},
      {"molecule": "CCCCCN1CCC(C(N)=O)CC1", "inhibition": 3.67},
      {"molecule": "CN1CCN(C2=Cc3ccccc3Oc3ccc(Cl)cc32)CC1", "inhibition": 2.47},
      {"molecule": "NC(=O)c1cnc2[nH]ccc2c1N[C@H]1C2CC3CC1C[C@](O)(C3)C2", "inhibition": 15.9},
      {"molecule": "NC(C(=O)O)c1nnn[nH]1", "note": "(racemic)", "inhibition": 4.47},
      {"molecule": "O=C(Nc1cccc(Br)c1)c1cccc(S(=O)(=O)N2CCCCCC2)c1", "inhibition": 12.5},
      {"molecule": "O=C(O)c1cnn(-c2nc3cc(OC(F)(F)F)c(Cl)cc3[nH]2)c1", "inhibition": 59.5},
      {"molecule": "CC(=O)Oc1ccccc1C(=O)Oc1cccc(CO[N+](=O)[O-])c1", "inhibition": 48.1},
      {"molecule": "COc1ccc2[nH]c([S@@+]([O-])Cc3ncc(C)c(OC)c3C)nc2c1", "inhibition": 26.7},
      {"molecule": "CN1C(=O)c2c(nn(Cc3ccc(-c4cccc(F)n4)cc3)c2Nc2ccccc2)N2C1=N[C@@H]1CCC[C@@H]12", "inhibition": -2.77},
      {"molecule": "O=C(Nc1cccc(Nc2ncc(Br)c(NCCc3cnc[nH]3)n2)c1)N1CCCC1", "inhibition": 41.2},
      {"molecule": "COc1ccc(C2C(=O)c3ccccc3C2=O)cc1", "inhibition": 98.2},
      {"molecule": "CN[C@@H](C)[C@H]1[C@H](O)C[C@@]2(C)[C@@H]3CC[C@H]4C(C)(C)[C@@H](NC)CC[C@@]45C[C@@]35CC[C@]12C", "inhibition": -3.38},
      {"molecule": "CCCCCCCCCCCCCCCCCCCCCCCCCCCCO", "inhibition": 3.55},
      {"molecule": "CCCCCCOc1ccccc1C(N)=O", "inhibition": 93.3}
    ]}
  ]
}
